Results on three molecules are retold here after PubChem BioAssay AID651871 (Sanford-Burnham Center for Chemical Genomics, 2012).

Several values for one entry are separate records, joined by “and”; a condition that tells them apart may be missing. Equal entries are not always repeated.

For the test, the system named is H9c2. In words: cardiomyocyte survival under oxidative or metabolic stress – cell-based, panel, H9c2 and HL-1, ATP luminescence, set 2, SAR follow-up (AID 651871).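 Further: cells exposed to stressor for 2 h before ATP readout; reference of the scale not given here.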 The following applies: H9c2/HL-1 cardiomyocytes, 2-deoxyglucose stress, with 2-deoxyglucose; run 12, at 79 µM (top of the series).
For the molecule `COc1ccc2c(c1OC)C(=O)N1c3ccccc3C(=O)N(Cc3cccc(Cl)c3Cl)C21` (stereo not drawn), the activity (protection/inhibition) was 79.7% and 81.4% and -3.37%.

As for `CCOC(=O)c1cccc(NC(=O)CNC(=O)c2cc(-c3cc(OC)c(OC)c(OC)c3)nc3ccccc23)c1`, the activity (protection/inhibition) came out at 86.3%.

With `COc1ccc2nc(-c3cc(OC)c(OC)c(OC)c3)cc(C(=O)NCC(=O)Nc3ccc(C(C)=O)cc3)c2c1`, the activity (protection/inhibition) was found to be 79.9%.
